Screening data (PubChem BioAssay)
This is a sample that favours compounds with a hit; in the whole collection about 2.6% have one here.
S2 tox – cell viability loss in ATXN counter-screen | S2 cells (HEK-293 line with an ATXN2-luciferase reporter) viability, CellTiter-Fluor protease fluorescence, 24 h | Potency, µM (doses to about 56.7 µM), usual class: cytotoxic | 400,000 compounds, 0.49% hits; further: nearly all actives have a fitted effect of over 40% in size
TGFb SMAD3 inh – blocks TGF-b signaling; AID 588855; 410,000 compounds, 1.2% hits; Potency, µM (titrated, usually from 46.1 µM), most hits filed as inhibitors; HepG2 CAGA-GFP TGF-b/SMAD3 reporter, GFP fluorescence, 18 h; TGF-beta stimulated, 500 pg/mL final; further: nearly all actives have a fitted effect of over 65% in size
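First, reporter cells (HEPG2 CAGA-GFP) rested 2 h at 37 degrees C. Next, compounds were pinned in and TGF-beta added to 500 pg/mL final. After 18 h, GFP was imaged per cell and summed per well.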
HepG2 tox – kills HepG2 cells in TGF-b inhibitor counter-screen; Potency, µM (highest dose often 46.1 µM), usual class: cytotoxic; 410,000 compounds, 0.76% hits; AID 588856; HepG2 CAGA-GFP viability, ATP luminescence, 18 h
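CellTiter-Glo luminescence gave cytotoxicity after 18 hours at 37 degrees C. The cells were HepG2 CAGA-GFP in 1% FBS DMEM, stimulated with 500 pg/mL TGF-beta after compound addition. %Activity was normalised to no-cell wells (complete cell-killing) and DMSO (no toxicity), and curves were fitted and classified.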
uPA generation – inhibitors of cell surface uPA generation; cell surface uPA generation assay, qHTS; Potency, µM (doses to about 38.3 µM), usual class: inhibitors; 330,000 compounds, 0.31% hits; active means well fitted inhibition curve with a large enough effect; inconclusive means small, poorly fitted or top-dose-only effect; inactive means no such curve, though single readings can be large or run the other way; tested in mouse RAW 264.7 cells; further: nearly all actives have a fitted effect of over 55% in size
ATXN2 expr inh – reduces ATXN2 reporter expression in HEK-293 cells | HEK-293 ATXN2-luciferase reporter, luminescence, 24 h | Potency, µM (doses to about 57 µM), actives largely listed as inhibitors | 360,000 compounds, 0.72% hits | AID 1745845; further: nearly all actives have a fitted effect of over 55% in size
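qHTS (up to 57 uM final) was run with 24 h compound exposure of reporter cells at 37 °C. Each well was multiplexed: SteadyGlo luminescence measured ATXN2-luciferase expression after a fluorogenic Gly-Phe-AFC viability readout (25 uM final).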
Giardia killer – kills Giardia lamblia; Giardia lamblia trophozoite viability; activity change, % at 7.66 µM, hits read low; 340,000 compounds, 0.15% hits; AID 540267; in the data active means activity change below about -80%; inconclusive means between about -30% and that limit;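 further: parasites exposed to compound for two days anaerobically before the ATP read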
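Trophozoite viability was measured as ATP-dependent luminescence, read 15-30 min after reagent addition. Before that, parasites at 100 cells/well were exposed to compounds for 48 h, anaerobically, at 37 deg C.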
A number is an active result; . = inactive; ? = inconclusive; / = no result given; ! = repeats disagree; [ ] = another dose, or the depositor's remark. Unless noted, the call rests on the fitted dose curve; in most records, active means well fitted curve in the direction sought with a large enough effect; inconclusive means small, poorly fitted or top-dose-only effect, or another doubt; inactive means no such curve, though single readings can be large; an effect the other way counts as inactive or inconclusive.

SMILES | S2 tox | TGFb SMAD3 inh | HepG2 tox | uPA generation | ATXN2 expr inh | Giardia killer
CC(C)OC(=O)C1=CN(C(=O)c2ccc(F)c(F)c2)CC(C)(C)c2c1[nH]c1ccccc21 | / | / | / | / | . | /
CN(C)c1ccc(/C=C/c2ccnc3ccc(Br)cc23)cc1 | / | . | . | / | / | /
CC(=O)c1c(-c2ccccc2)[nH]c2ccccc12 | ? | . | . | . | . | .
O=C(COc1ccccc1-c1ccccc1)N/N=C/c1ccc2ccccc2c1 | ? | 7.1µM | . | . | ? | .
Cc1ccc(Nc2cc(-c3cccc(N4C(=O)c5ccccc5C4=O)c3)ncn2)cc1NS(C)(=O)=O | / | / | / | / | . | /
CCCCCCCCN1[C@@H](CC(C)=O)c2ccc(/C=C/C(C)=O)cc2S1(=O)=O | / | ? | . | / | / | /
Nc1nc2ncn(COCCO)c2c(=O)[nH]1 | / | . | . | / | / | /
CCOC(=O)C1CCCN(C(=O)c2ccc3c(c2)N(Cc2ccccc2)C(=O)c2ccccc2S3(=O)=O)C1 (stereo not given) | / | / | . | / | / | /
CC(C)C(=O)Nc1cccc(C2CN3CCSC3=N2)c1 (stereo not given) | . | / | / | / | . | /
COc1cc2c(NC3CCN(C)CC3)nc(N3CCCN(C)CC3)nc2cc1OCC1CCCCN1 (stereo not given) | / | 11.2µM | . | / | / | /
CC(C)C[C@H]1CN([C@@H](Cc2ccc(O)cc2)CN2CCC[C@@H]2CN2C(=S)NC[C@@H]2Cc2ccccc2)C(=S)N1CCc1ccccc1 | ? | ? | . | / | ? | /
COc1cc(-c2nc3ccc(Cl)cn3c2Nc2ccc3c(c2)OCO3)ccc1O | 17.8µM | ? | . | / | ? | /
CCCCc1c(Cc2ccccc2)ncn1CCc1ccccc1OC | / | / | / | / | 14µM | /
Cc1cc(CNC(=O)c2cnn(-c3ncc4c(n3)-c3ccccc3CC4)c2C2CC2)on1 | . | / | / | / | / | /
CCN1C(C(=O)c2ccccc2)=C(OC(=O)C(C)C)c2ccccc2S1(=O)=O | . | 11.2µM | . | / | . | /
Cn1c(=O)c2c(-c3ccc(Br)cc3)n(CCc3ccccc3)cc2n(C)c1=O | ? | 10µM | . | / | ? | /
CCN(CC)c1ccc(/C=C/c2ccccn2)cc1 | / | . | . | / | / | /
CCc1nc(N2CCN(C(=O)c3ccco3)CC2)c2c3c(sc2n1)CCCC3 | ? | . | . | . | . | .
O=C(NC(c1ccc(-c2ccccc2)cc1)c1cnccn1)C1CCN(CCCOc2ccccc2)CC1 (stereo not given) | 32µM | ? | . | / | ? | /
CCCCC[C@H]1CN(Cc2ccccc2)C(=O)[C@@H]1CC(=O)NCc1ccc(OC)cc1 | . | 10µM | . | . | . | .
COc1cc(/C=C/[N+](=O)[O-])ccc1OCc1cccc(C(=O)O)c1 | ? | ? | . | . | 28µM | .
O=S(=O)(c1ccc(-c2csc(=Nc3ccc(OC(F)(F)Cl)cc3)n2CCCO)cc1)N1CCCC1 | / | 3.55µM | . | / | / | /
Cc1ccsc1/C=N/Nc1nc(=O)[nH]nc1C | . | ? | 11µM | . | ? | .
O=C(CCCn1c(=O)[nH]c2ccc(Br)cc2c1=O)N1CCN(c2cccc(Cl)c2)CC1 | . | 5µM | . | / | . | /
O=C1[C@H](Cc2ccccc2)NCC=CC[C@H](c2ccc(Cl)cc2)N1Cc1ccc(Cl)cc1 | 32µM | ? | . | ? | ? | .
SMILES | S2 tox | TGFb SMAD3 inh | HepG2 tox | uPA generation | ATXN2 expr inh | Giardia killer
O=[N+]([O-])c1ccc(S(=O)(=O)Nc2ccncc2)cc1 | . | . | . | . | . | .
COc1ccc(N(CC(=O)Nc2cc(C)ccc2C)S(=O)(=O)c2c(C)noc2C)cc1 | . | . | . | . | . | .
COc1ccc(Nc2c3c(nc4ccc(NC(=O)c5cc(Cl)ccc5OC)cc24)CCCC3)cc1OC | 7.08µM | 10µM | 7.08µM | / | 3.16µM | /
CCCNC(=O)c1nnsc1S(=O)(=O)c1ccc(Cl)cc1 | ? | ? | 18µM | . | .[11.3 µM] | .
O=C(CN1C(=O)COc2ccc(S(=O)(=O)NC3CCCC3)cc21)Nc1ccc(Cl)cc1F | . | ? | 16µM | / | . | /
CC(=O)c1cccc(NC(=O)c2ccc([N+](=O)[O-])o2)c1 | ? | ? | . | . | . | -88
CC(=O)NC(Cc1ccccc1)C(=O)OCC(=O)c1ccc(Cl)cc1 (stereo not given) | . | . | . | . | . | .
CN(C)c1ccc(/C=C/c2cccc3cc4ccccc4nc23)cc1 | / | 1.58µM | 14.1µM | / | / | /
Cc1ccc(C)c(NC(=O)C(Cc2ccccc2)N2Cc3ccccc3C2=O)c1 (stereo not given) | / | ? | . | / | / | /
Cc1ccccc1NCc1nc2ccccc2n1CCOc1ccccc1 | ? | 14µM | . | / | . | /
CC1=C/C(=C(\c2cc(C)c(O)c(Br)c2)c2ccccc2S(=O)(=O)O)C=C(Br)C1=O | 11.2µM | . | . | ? | ? | .
CN(C)c1ccc(/C=C/c2ccnc3cc(Cl)cc(Cl)c23)cc1 | / | . | . | / | / | /
CCCN1C(=O)/C(=C/c2ccc(C)s2)SC1=Nc1ccc(OC)cc1 | . | . | . | . | . | .
O=C(NCc1ccccn1)c1cc(-c2ccc(Cl)cc2)oc1C(F)(F)F | ? | 11.2µM | . | ? | . | .
COc1ccc2[nH]c(C(=O)NCCN3CCCCC3)cc2c1 | . | . | 7.94µM | . | . | .
CC(C)(C)c1ccc(O)c(/C=N\O)c1 | . | . | . | . | . | .
COc1ccc(CC(=O)Nc2nc(-c3ccc(OC)c(OC)c3)cs2)cc1OC | ? | . | . | . | 22.4µM | .
CSc1ccc(CNC(=O)C2CCCN(S(=O)(=O)N(C)c3ccc(F)cc3)C2)cc1 (stereo not given) | / | 4.47µM | . | / | / | /
COc1ccc(-c2nc3ccccc3n2Cc2ccc(Cl)cc2)cc1 | ? | 15.8µM | . | / | . | /
O=C(CN1C(=O)c2ccccc2S1(=O)=O)c1ccc(OC(F)F)cc1 | . | . | . | . | 2µM | .
CC(=O)N(C1=C(N2CCOCC2)C(=O)c2ccccc2C1=O)c1ccc(C(=O)O)cc1 | ? | . | . | . | / | .
Cc1ncc2c(c1CNC(=O)c1ccccc1F)CCN(C(=O)c1[nH]c3ccc(Cl)cc3c1C)C2 | . | / | / | / | / | /
CCN(CC)c1ccc2c(-c3ccc(S(=O)(=O)O)cc3S(=O)(=O)[O-])c3ccc(=[N+](CC)CC)cc-3oc2c1 | 13µM | . | . | . | ? | .
C(=N\Nc1ccc2ccccc2n1)/c1ccc2c(c1)OCCO2 | ? | 16µM | . | 2.2µM | ? | .
CNc1ccc(/C=C2\C=Cc3ccccc32)cc1OC | / | . | . | / | / | /
O=C(COc1ccccc1)N[C@@H]1c2ccccc2CC[C@@H]1OCc1ccccc1 | . | . | . | . | . | .
